Measurements published in PubChem BioAssay AID431 (Sanford-Burnham Center for Chemical Genomics, 2006).
Out of some 63,000 compounds screened, about 1,100 (1.7%) were called active.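 The calls were made as follows: active = compounds whose percent cytotoxicity in the single-dose primary screen, scaled between solvent and toxic-drug controls, exceeds 50; inactive = the rest.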 For the sample, actives were picked, then their nearest neighbours and some compounds at random. Potency and affinity values are given separately.

Assay: viability loss of HPDE-C7K cells – cell-based, fluorescence, HTS, primary screen (AID 431);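 also: 0% = DMSO solvent wells and 100% = doxorubicin-treated wells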
Conditions: HPDE-C7K KRASV12 cells, Alamar Blue viability, 48 h; at 10 µM; hits give high values

Q: For `CNc1cc(C)nc(-n2nc(C)cc2C)n1`, which cytotoxicity is on record?
A: -14.9% (inactive)

Q: With `Cn1c(SC2=CS(=O)(=O)c3ccccc32)nc2ccccc21` as the compound, how does the cytotoxicity read?
A: 86.7% (active)

Q: With `Nc1nnc(SCc2cccnc2)s1` as the compound, how does the cytotoxicity read?
A: -0.3% (inactive)

Q: With `COC(=O)C1CCN(Cc2cc(=O)oc3cc(OC)ccc23)CC1` as the compound, how does the cytotoxicity read?
A: -31.4% (inactive)

Q: With `COc1ccc(-c2oc3ncnc(NCCCN4CCOCC4)c3c2-c2ccc(OC)cc2)cc1` as the compound, how does the cytotoxicity read?
A: 107% (active)

Q: For `COc1ccc(OC)c(S(=O)(=O)Nc2cc(OC)c(Cl)cc2OC)c1`, which cytotoxicity is on record?
A: 6.9% (inactive)

Q: Which cytotoxicity does the source give for `COc1ccc(-c2cc(C(=O)N3CCN(c4ccccn4)CC3)c3ccccc3n2)cc1` here?
A: 5.9% (inactive)

Q: With `CC(NC(=O)Nc1nccs1)(C(F)(F)F)C(F)(F)F` as the compound, how does the cytotoxicity read?
A: -3.9% (inactive)

Q: With `CCc1[nH]nc2c1C(c1cccnc1)C(C#N)=C(N)O2` (centres undefined) as the compound, how does the cytotoxicity read?
A: 5.8% (inactive)

Q: With `COc1ccc(N2C(=O)C(CC(=O)Nc3ccccc3)N(Cc3ccc4c(c3)OCO4)C2=O)cc1` (centres undefined) as the compound, how does the cytotoxicity read?
A: -9% (inactive)

Q: Which cytotoxicity does the source give for `COc1ccccc1N=c1oc2cc(O)ccc2cc1C(=O)NCC1CCCO1` (centres undefined) here?
A: 7% (inactive)

Q: With `CC1(C)CC(=O)C(C=NCC2CCCO2)=C(O)C1` (centres undefined) as the compound, how does the cytotoxicity read?
A: -19.7% (inactive)

Q: With `C=C(C)COc1ccc(-c2ncncc2Oc2ccc(OC)cc2)c(O)c1` as the compound, how does the cytotoxicity read?
A: 17.6% (inactive)

Q: Which cytotoxicity does the source give for `O=C(COc1ccccc1)Nc1nnc(-c2ccccc2)o1` here?
A: -10.7% (inactive)

Q: For `CN(C)c1ccc(C2C=C(c3ccc(Cl)cc3OC(F)F)Nc3ncnn32)cc1` (centres undefined), which cytotoxicity is on record?
A: 50.9% (active)

Q: Which cytotoxicity does the source give for `COc1cc2c(=O)n(Cc3ccco3)c(=O)n(CC(=O)c3ccc(Br)cc3)c2cc1OC` here?
A: 80.3% (active)

Q: For `CCCCn1c(NC(=O)c2ccc(F)cc2)c(C#N)c2nc3ccccc3nc21`, which cytotoxicity is on record?
A: 87.7% (active)

Q: Which cytotoxicity does the source give for `Cc1cc(N2C(=O)C(=O)/C(=C(/O)c3ccc(F)cc3)C2c2ccc(Cl)cc2)no1` (centres undefined) here?
A: 37.6% (inactive)

Q: With `CC1=C(C(=O)N2CCOCC2)C(c2ccsc2)C2=C(CCCC2=O)N1` (centres undefined) as the compound, how does the cytotoxicity read?
A: 4.5% (inactive)

Q: For `CN(C)c1ccc(-c2nn3c(-c4ccc(Cl)cc4)nnc3s2)cc1`, which cytotoxicity is on record?
A: -7.1% (inactive)

Q: For `c1ccc(Cn2nnc3c(N4CCCCCC4)ncnc32)cc1`, which cytotoxicity is on record?
A: -2.6% (inactive)

Q: Which cytotoxicity does the source give for `N#CC(C(=O)OC1CCCCC1)c1nc2ccccc2nc1N1CCCCC1` (centres undefined) here?
A: 5.4% (inactive)

Q: Which cytotoxicity does the source give for `COCc1nc2ccccc2n1CCOc1ccccc1OC` here?
A: -0.4% (inactive)

Q: Which cytotoxicity does the source give for `COc1ccc(C2=NOC(CN3C(=O)c4ccccc4S3(=O)=O)C2)cc1` (centres undefined) here?
A: -0.1% (inactive)

Q: Which cytotoxicity does the source give for `Cc1csc(NC(=O)c2nc(-c3ccccc3)n(-c3ccccc3)n2)n1` here?
A: -19.1% (inactive)

Q: With `COC(=O)c1ccc(CSc2nnc(Nc3ccccc3OC)s2)o1` as the compound, how does the cytotoxicity read?
A: 44.9% (inactive)

Q: For `CC(C)(C)c1cc(CN2CCN(CCO)CC2)cc(C(C)(C)C)c1O`, which cytotoxicity is on record?
A: -4.4% (inactive)

Q: With `O=C(c1ccco1)N1CCN(c2ncnc3c2[nH]c2ccc(Br)cc23)CC1` as the compound, how does the cytotoxicity read?
A: 10% (inactive)

Q: Which cytotoxicity does the source give for `Cc1cc(C)n(-c2nnc(C)n2/N=C/c2ccccc2OCc2ccccc2Cl)n1` here?
A: 43.9% (inactive)

Q: With `COc1cc(CC(=O)Oc2ccc3c(c2)OCO3)cc(OC)c1OC` as the compound, how does the cytotoxicity read?
A: 27.3% (inactive)

Q: With `CCOC(=O)c1sc(NC(=O)CSc2ncn(-c3ccccc3)n2)nc1C` as the compound, how does the cytotoxicity read?
A: 76.1% (active)

Q: Which cytotoxicity does the source give for `O=C(c1noc2c1CCCC2)N1CCN(C(c2ccccc2)c2ccccc2)CC1` here?
A: 2.5% (inactive)

Q: Which cytotoxicity does the source give for `Cc1cc(C(=O)Oc2ccccc2C(=O)O)c(C)o1` here?
A: -8% (inactive)

Q: Which cytotoxicity does the source give for `Nc1c(C(=O)NCCN2CCOCC2)c2nc3ccccc3nc2n1-c1ccccc1` here?
A: -0.8% (inactive)

Q: For `COc1cccc2c1C(=O)c1c(O)c3c(c(O)c1C2=O)C[C@@](O)(C(C)=O)C[C@@H]3O[C@H]1C[C@H](N)[C@H](O)[C@H](C)O1`, which cytotoxicity is on record?
A: 106% (active)

Q: Which cytotoxicity does the source give for `Cc1c(C(=O)N2CCN(C)CC2)oc2c1C(=O)CC(C)(C)C2` here?
A: -40.9% (inactive)

Q: For `Cc1ccc(C(=O)N2CCN(c3cccc(Cl)c3)CC2)cc1C`, which cytotoxicity is on record?
A: 27.4% (inactive)

Q: With `COC(=O)CN(c1ccc(F)cc1)S(=O)(=O)c1ccccc1` as the compound, how does the cytotoxicity read?
A: -5.6% (inactive)

Q: Which cytotoxicity does the source give for `CCc1ccccc1NC(=O)C(CC)Sc1nc2cc3c(cc2c(=O)n1Cc1ccco1)OCO3` (centres undefined) here?
A: 10.9% (inactive)

Q: For `O=S(=O)(Cc1ccccc1)NCc1ccccn1`, which cytotoxicity is on record?
A: 1.9% (inactive)

Q: With `COC(=O)c1sccc1NC(=O)c1ccc(OC)cc1` as the compound, how does the cytotoxicity read?
A: 13.2% (inactive)

Q: Which cytotoxicity does the source give for `CSCCC(NC(=O)c1ccco1)C(=O)OC(C)C(=O)NC(=O)NC1CCCCC1` (centres undefined) here?
A: -4.2% (inactive)

Q: For `Cc1ccc2c(c1)CC1(CN2C)C(=O)OC2(CCCCC2)OC1=O`, which cytotoxicity is on record?
A: -4.6% (inactive)

Q: For `O=C(COC(=O)CCC1CCCC1)Nc1ccc(Cl)cn1`, which cytotoxicity is on record?
A: -7.1% (inactive)

Q: For `COc1cccc(N2CC(O)Cn3c2nc2c3c(=O)n(CCCc3ccccc3)c(=O)n2C)c1` (centres undefined), which cytotoxicity is on record?
A: 7.7% (inactive)

Q: For `Cn1nnnc1SCCNC/C=C/c1ccccc1`, which cytotoxicity is on record?
A: 14.4% (inactive)

Q: For `Cc1ccc(/C=c2\sc3nc(-c4ccccc4Br)nn3c2=O)o1`, which cytotoxicity is on record?
A: 8.5% (inactive)

Q: With `Clc1ccc(C2=Nn3c(nnc3-c3n[nH]c4c3CCC4)SC2)cc1Cl` as the compound, how does the cytotoxicity read?
A: 71.9% (active)

Q: For `Cn1c(-c2ccc3c(c2)OCO3)cnc1NCc1ccc(Cl)cc1`, which cytotoxicity is on record?
A: 62.3% (active)

Q: Which cytotoxicity does the source give for `Cc1c(-c2ccccc2)nc(N)c(C#N)c1-c1ccco1` here?
A: -7.4% (inactive)

Q: Which cytotoxicity does the source give for `c1ccc(CNc2nc3ccccc3[nH]2)cc1` here?
A: -13.8% (inactive)

Q: Which cytotoxicity does the source give for `CCCOC(=O)CCCCC1SCC(NC(=O)OC)C1NC(=O)OC` (centres undefined) here?
A: 5.4% (inactive)

Q: For `Cc1cccc2sc(NC(=O)CNS(=O)(=O)c3ccc(Br)s3)nc12`, which cytotoxicity is on record?
A: -11.6% (inactive)

Q: For `c1cn2c(NC3CCCC3)c(-c3ccc(N4CCOCC4)cc3)nc2cn1`, which cytotoxicity is on record?
A: 7.8% (inactive)

Q: With `COc1ccc(Br)cc1C(=O)Nc1ccc(O)cc1` as the compound, how does the cytotoxicity read?
A: -14.3% (inactive)

Q: With `CC(C)CC(=O)N1CCN(S(=O)(=O)c2ccc(F)cc2)CC1` as the compound, how does the cytotoxicity read?
A: 0.4% (inactive)

Q: For `Cc1nn(C)c(C)c1S(=O)(=O)N1CCCC(C(=O)NC2CCCCC2)C1` (centres undefined), which cytotoxicity is on record?
A: -4.9% (inactive)

Q: For `N#Cc1c(N2CCCCC2)nc(N2CCCCC2)c2c1CCN(Cc1ccccc1)C2`, which cytotoxicity is on record?
A: -4.7% (inactive)

Q: For `CCOC(=O)CSc1nnc(CNC(=O)c2ccco2)n1C`, which cytotoxicity is on record?
A: -0.1% (inactive)

Q: For `CCN(Cc1ccccc1)S(=O)(=O)c1ccc(C(=O)Nc2nnc(C3CC3)o2)cc1`, which cytotoxicity is on record?
A: 6.4% (inactive)

Q: Which cytotoxicity does the source give for `O=S(=O)(Nc1ccc2c(c1)OCCO2)c1ccc2oc3ccccc3c2c1` here?
A: 73% (active)

Q: With `COc1ccc(CNC(=O)C(C#N)c2nc3ccccc3nc2N2CCCC2)cc1` (centres undefined) as the compound, how does the cytotoxicity read?
A: -9.7% (inactive)

Q: With `Cc1nc2c(c(=O)n1CCC1=CCCCC1)c1nc3ccccc3nc1n2/N=C/c1ccco1` as the compound, how does the cytotoxicity read?
A: 63.1% (active)

Q: With `COc1ccc(-c2nnc(SCCc3ccccc3)n2N)cc1` as the compound, how does the cytotoxicity read?
A: 4.3% (inactive)
